Data taken from PubChem BioAssay (Tox21).
Values without a mark were called inactive. The call rests on the fitted dose curve; in most records, active means well fitted activation curve with a large enough effect in the repeat runs; inconclusive means weak or mixed curves; inactive means flat fitted curve, though single readings scatter.

Assay: A CellTox Green Cytotoxicity Assay to monitor cytotoxicity in HepG2 cells - 0 hour (AID 1224882); further: nearly all actives have a fitted effect of over 35% in size
Conditions: CellTox Green fluorescence; series mostly up to 76.8 µM; cytotoxicity: at the top concentration
From the text: National Center for Advancing Translational Sciences [NCATS]
NIH Chemical Genomics Center [NCGC]
U.S. Environmental Protection Agency [EPA]
National Institutes of Environmental Health Sciences [NIEHS]
National Toxicology Program [NTP]
Cell-based models are critical for drug discovery. Determining the natural cytotoxic effects resulting from test compounds is an essential research activity. A CellTox Green Cytotoxicity Assay to monitor cytotoxicity in real time of continues cell culture during 40 hours of the compound treatment was used to screen Tox21 10K library compounds in HepG2 cells. CellTox Green Cytotoxicity Assay is a nonlytic, homogeneous, biofluorescent method to measure cytotoxicity in cell culture after experimental manipulation. The assay system uses a proprietary asymmetric cyanine dye that is excluded from viable cells but preferentially stains the dead cell's DNA. […] Viable cells produce no appreciable increases in fluorescence. Therefore, the fluorescence signal produced by the binding interaction with dead cell DNA is proportional to cytotoxicity.
The mixture of HepG2 cell suspension and reagents were dispensed at 600cells/6 ul/well in 1536-well tissue culture treated black solid bottom plates using a Multidrop dispenser. After the assay plates were incubated at a 37 C/5% CO2 incubator for 5 hours, 23 nL of compounds dissolved in DMSO, positive and negative controls was transferred to the assay plate by a pintool work station. The plates were incubated at 37 C for 40 hours. The fluorescence intensity were measured at 0h, 8h, 16h, 24h, 32h and 40h time points using ViewLux plate reader during compound treatment.
On the % scale 0 is the no-effect control and ±100 the full control effect.

| SMILES | cytotoxicity |
| --- | --- |
| CCCOc1ccc(C(=O)OCCN(CC)CC)cc1N | -7.84% [at 35.3 µM] |
| c1cc2ccc3ccc4ccc5cccc6c(c1)c2c3c4c56 | -21.2% [at 2.72 µM] |
| CC1(C)S[C@@H]2[C@H](NC(=O)Cc3ccccc3)C(=O)N2[C@H]1C(=O)O (tested in a mixture with another compound) | -5.73% [at 35.3 µM] |
| O=C(O)P(=O)(O)O | -1.03% [at 35.3 µM] |
| CC1(C)C(=O)C(C)(C)C1=O | 8.57% |
| CC(C)(C)C(=O)CCc1ccc(Cl)cc1 | -1.43% |
| CCN1CCN(C(=O)N[C@@H](C(=O)N[C@@H]2C(=O)N3[C@@H]2SC(C)(C)[C@H]3C(=O)O)c2ccccc2)C(=O)C1=O | -14% [at 35.3 µM] |
| CC(C)(C)OC(=O)c1ccccc1C(=O)O | -1.54% |
| CN1CCN(C(=O)C2CCCCC2)CC1 | -8.63% [at 35.3 µM] |
| COCCCOc1cc(C[C@@H](C[C@H](N)[C@@H](O)C[C@H](C(=O)NCC(C)(C)C(N)=O)C(C)C)C(C)C)ccc1OC | -1.71% [at 35.3 µM] |
| NC(=O)CC[C@@H](N)C(=O)O | -6.79% [at 35.3 µM] |
| Cc1ccccc1C#N | 0.314% |
| C=CCN1CCc2nc(N)sc2CC1 | 0.53% [at 35.3 µM] |
| Nc1cc(S(=O)(=O)O)ccc1O | -1.13% |
| COc1cc(NS(=O)(=O)c2ccc(N)cc2)ncn1 | 2.4% [at 35.3 µM] |
| CCOC(=O)COc1ccc2c(C)c(CCN(CC)CC)c(=O)oc2c1Cl | -7% [at 35.3 µM] |
| CCCCN(CCCC)CCCCCCN(CCCC)CCCC | 2.72% |
| BrCCOc1ccccc1 | -8.87% |
| O=C(O)CCC(=O)Nc1ccc(S(=O)(=O)Nc2nccs2)cc1 | 3.4% [at 35.3 µM] |
| CC(CC(=O)Cl)CC(C)(C)C (stereo not given) | 3.22% |

| SMILES | cytotoxicity |
| --- | --- |
| Cc1cc(O)c(Cl)cc1C | 3.35% |
| CN(C)c1cc(NC(=O)CNC(C)(C)C)c(O)c2c1C[C@H]1C[C@H]3[C@H](N(C)C)C(=O)C(C(N)=O)=C(O)[C@@]3(O)C(=O)C1=C2O | -7.4% [at 35.3 µM] |
| Cc1cc(=O)oc2cc(O[C@@H]3SC[C@@H](O)[C@H](O)[C@H]3O)ccc12 | -0.719% [at 35.3 µM] |
| CCOC(=O)[C@H](CCc1ccccc1)N[C@H]1CS[C@H](c2cccs2)CN(CC(=O)O)C1=O | 0.578% [at 35.3 µM] |
| CC(=O)c1ccc2ccc3ccccc3c2c1 | 1.17% |
| C=C(C)C(=O)OCCCC | -1.78% |
| CC(=O)Oc1ccc(C(C)=O)cc1 | 7.69% |
| O=C(O)Cc1c(Cl)ccc(Cl)c1Cl | 10.2% |
| C=COCCCCO | -9.55% |
| CC(C)(C)C(=O)CC(=O)C(C)(C)C | -17.8% |
| O=C(O)CCCCCCCCCC(=O)O | -4.79% |
| CCOc1ccccc1OCCN[C@H](C)Cc1ccc(OC)c(S(N)(=O)=O)c1 | 14.5% [at 35.3 µM] |
| COc1ccccc1N1CCN(CC(O)COc2cc(OC)c(OC)c(OC)c2)CC1 (stereo not given) | -6.31% [at 35.3 µM] |
| CCOC(=O)CC(C(C)=O)C(C)=O | -1.91% |
| CCN(CC)CC(=O)Oc1ccc(NC(C)=O)cc1 | -6.71% [at 35.3 µM] |
| CC(C)(C)OC=O | 1.97% |
| CO/N=C(\C(=O)O)c1csc(NC(=O)CCl)n1 | 1.7% [at 35.3 µM] |
| Cc1ccc(O)c([N+](=O)[O-])c1 | -4.9% |
| COc1cc(OC)cc(OC)c1 | 0.621% [at 35.3 µM] |
| C=CCCCCCCCCOC(C)=O | -0.67% |
